# Sampled rows, rich in hits. Any-hit rate of the full collection: about 10%.
# PNC inhibitor: perinucleolar compartment assembly inhibition. activity change (PNC), negative = inhibition, % at 10 µM. 140,000 tested, 3.1% active. PC3M PTB-GFP, PNC prevalence imaging, 16 h; active compounds read low. AID 2417;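 active means readout at or below -70, meaning at least 70% loss of cells showing the perinucleolar compartment, a nuclear body marking cancer cells; inconclusive means readout between -30 and a set limit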
#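 PC3M cells stably expressing PTB-GFP, 750–1000 cells/well, treated 16 h at 37 °C with compound (23 nl of library stock), in duplicate. After paraformaldehyde fixation and Hoechst stain, imaged at 20x; PNC prevalence scored by image analysis.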
# Lamin A splicing: changes lamin A minigene splicing in HeLa cells; 200,000 tested, 0.01% active; AID 1487; HeLa LMNA splicing GFP/RFP minigene ratio, 48 h; Potency, µM (highest dose often 46.1 µM), hits mostly inhibitors; active means well fitted inhibition curve with a large enough effect in the signal ratio, with a control signal flat, not every such curve was filed as active; inconclusive means small, poorly fitted or top-dose-only effect, or effect the other way, or a change in a side signal; the % refers to the signal ratio
#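 S3 HeLa stable clones carrying a lamin A-EGFP splicing minigene plus DsRed2 were seeded at 600 cells/well in Opti-MEM with 2% FBS, pin-dosed and incubated 48 h at 37°C. Acumen cytometry (488 nm) gave the GFP/RFP total-intensity ratio.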
# ALDH1A1 block: ALDH1A1 (human) enzyme inhibition | AID 1030 | Purified ALDH1A1, NADH fluorescence, propionaldehyde substrate | Potency, µM (top dose mostly 75.3 µM), usual class: inhibitors | 220,000 tested, 7.3% active
# HPGD inh: HPGD (human) dehydrogenase inhibition; purified HPGD, NADH fluorescence kinetic, PGE2 substrate; P15428; AID 894; Potency, µM, hits mostly inhibitors; 150,000 tested, 4.3% active
# Target sequence (P15428 whole entry, looked up): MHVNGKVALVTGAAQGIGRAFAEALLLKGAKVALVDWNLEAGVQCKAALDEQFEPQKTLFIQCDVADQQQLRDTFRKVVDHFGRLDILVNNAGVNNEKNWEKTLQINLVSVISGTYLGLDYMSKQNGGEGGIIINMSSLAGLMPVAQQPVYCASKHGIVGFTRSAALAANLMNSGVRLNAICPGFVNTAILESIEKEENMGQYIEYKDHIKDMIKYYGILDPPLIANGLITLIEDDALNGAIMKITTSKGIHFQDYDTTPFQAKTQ
#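 20 nM HPGD preincubated 15 min at room temperature with compound in 50 mM Tris-HCl pH 8, 0.01% Tween 20. Started with 1 mM NAD+ and 30 uM prostaglandin E2; NADH fluorescence (360/450 nm) read 5 times over 30-s intervals, last minus first.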
# Luc counter: blocks Kinase-Glo luciferase, a counter-screen artifact; Q27757; Kinase-Glo luciferase, ATP luminescence, 8 min; Potency, µM (titrated, usually from 38.3 µM), hits mostly inhibitors; 200,000 tested, 0.28% active; AID 1379; active means well fitted inhibition curve with a large enough effect; inconclusive means small, poorly fitted or top-dose-only effect; further: nearly all actives have a fitted effect of over 60% in size
#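 Luminescence was the read-out, taken after 8-minute incubation at ambient temperature. Luciferase turned over luciferin with 10 uM ATP in imidazole pH 7.2 buffer containing KCl, MgCl2, Tween 20 and BSA.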
# Numbers stand for hits; n = inactive; u = inconclusive; x = not tested or not shown; [ ] = remark or other dose. Unless noted, the call rests on the fitted dose curve; in most records, active means well fitted inhibition curve with a large enough effect (not every such curve was filed as active); inconclusive means small, poorly fitted or top-dose-only effect, or another doubt; inactive means no such curve, though single readings can be large or run the other way.
SMILES,PNC inhibitor,Lamin A splicing,ALDH1A1 block,HPGD inh,Luc counter
Cn1ccnc1C[C@@](C)(O)c1ccccc1,x,x,n[13.5 µM],n,n[7.66 µM]
CC(C)CN(C(=O)CN1CCN(c2ccc([N+](=O)[O-])cc2)CC1)c1c(N)n(CC(C)C)c(=O)[nH]c1=O,x,n,u,x,n
CCOC(=O)NCc1ccc(S(=O)(=O)Nc2ccccc2C)cc1,n,n,n,n,n
O=C(c1ccncc1)N1CCC[C@@]2(CCN(c3ccccn3)C2)C1,x,x,n,n,n
Cc1nn(CC(=O)NCc2cccc(F)c2)c(=O)c2c(C)n(-c3ccc(Cl)cc3)nc12,x,n,x,x,x
CC12CCC(c3nnc(SCc4ccc(Cl)cc4)nc31)C2(C)C (centres undefined),n,u,n,n,n
COc1ccc(S(=O)(=O)N(CC(=O)Nc2cccnc2)c2ccccc2OC)cc1,n,n,10µM,2.2µM,n
CCCN(CCC)C1CC(=O)N(Cc2ccccc2)C1=O (centres undefined),n,n,11.2µM,n,n
COC(=O)[C@@H]1[C@@H](C)N(CCc2cc(OC)c(OC)c(OC)c2)C(=O)N[C@H]1c1ccccc1,x,u,n[13.5 µM],n,n[7.66 µM]
O=C(Nc1ccc(N2CCCCC2)c(Cl)c1)c1ccc(N2CCOCC2)c([N+](=O)[O-])c1,n,n[0.0737 µM],8.9µM,n,n
CCNc1ncc2nc(-c3ccc(F)cc3)c(=O)n(Cc3ccc(F)cc3)c2n1,x,n,u,x,x
COCC(=O)N1CCC2(CC1)CN(c1ccc(-c3ccccc3)cc1)C2,x,x,u,u,n
COc1cccc(OCC(=O)NNC(=S)Nc2ccc(Cl)cc2Cl)c1,x,x,2µM,x,n
O=C(Nc1ccccc1N1CCCCC1)c1cccs1,n,u,n,n,n
CCOc1ccc(S(=O)(=O)N2c3ccccc3CC2C)cc1 (centres undefined),-103,u,u,n,n
CN(C)c1ccc(/C=N\NC(=O)c2csnn2)cc1,n,n,1µM,n,u
C[C@H]1Cc2c(-c3ccccc3)nc3c(c2CO1)CN(C(=O)NCc1ccco1)CC3,x,n[9.22 µM],n[13.5 µM],n,n[7.66 µM]
COc1ccc(C2NC(=O)NC(O)(C(F)(F)F)C2C(=O)c2ccc(C)cc2)cc1 (centres undefined),n,n,18µM,x,x
CCOC(=O)c1c(C)[nH]c(C)c1C(=O)CN1C(=O)NC(CC(C)C)C1=O (centres undefined),-94.3,n,n,n,n
CCOC(=O)c1ccccc1NC1(c2ccc(OC)cc2)C(=O)c2ccccc2C1=O,x,n,x,x,x
CCOc1ccc(S(=O)(=O)Nc2ccc(O)c(Sc3ncn[nH]3)c2)cc1,n,u,n,n,n
COc1ccc2ccc3c(c2c1)N=C[C@]1(O3)N(C)c2ccccc2C1(C)C,n,u,u,31.6µM,n
Clc1cccc(Cl)c1C(Nc1nncs1)Nc1nncs1,x,x,u,n,n[7.66 µM]
O=C(O)CC(c1cccc2ccccc12)n1cccc1 (centres undefined),n,n,n,35.5µM,n
Cc1nc(-c2cccnc2)sc1C(=O)Nc1ccc(C(F)(F)F)cc1,n,n,n,n,n
SMILES,PNC inhibitor,Lamin A splicing,ALDH1A1 block,HPGD inh,Luc counter
CN1CCN(C(=S)NCCc2ccccc2)CC1,-82,n,u,n,n
O=C(O)c1ccccc1C(=O)NNc1ccc(Cl)cc1,n,n,u,n,n
CCN(CC)S(=O)(=O)c1ccc2c(c1)nc(CCC(=O)O)n2C,x,n,11.2µM,x,x
Cn1cccc1C(=O)C(=O)Nc1ccc(F)c(F)c1,x,n,n,x,n
O=C(CC(c1ccccc1)c1ccco1)N1CCOCC1 (centres undefined),n,n,39.8µM,17.8µM,n
O=C(CSc1nc2ncc(Br)cc2[nH]1)c1ccc([N+](=O)[O-])cc1,u,n,u,8.9µM,n
Cn1c(=O)c(-c2cc(F)cc(F)c2)nc2cnc(N3CCNCC3)nc21,x,n,u,x,x
O=C(Oc1cc(-c2ccccc2)no1)c1cccc(C(F)(F)F)c1,n,n,7.9µM,n,n
COc1cccc(C(=O)N(Cc2ccc(N(C)C)cc2)C2CCS(=O)(=O)C2)c1 (centres undefined),n,n,14µM,n,n

# Screens deposited in PubChem by National Center for Advancing Translational Sciences (NCATS).
